Screens as filed in PubChem.
A selection: hits, their analogues and other compounds. The true share with any hit is near 0.87%.
RECQ1 inh-1 = qHTS Assay for Inhibitors of RecQ-Like Dna Helicase 1 (RECQ1) | ATP-dependent DNA helicase Q1 (Homo sapiens), P46063 | RECQ1 DNA unwinding, red fluorescence kinetic read | Potency, µM (top dose mostly 57.3 µM), without a hit: at the highest dose activity, negative = inhibition, usual class: inhibitors | 240,000 tested, 0.54% active | AID 2549, 2010;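 further: plate controls were vehicle for no effect and no enzyme for full effect; nearly all actives have a fitted effect of over 30% in size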
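50 nM RECQ1T1 preincubated 15 min with compound in Tris pH 8.0 buffer with MgCl2, DTT, Tween-20 and 2.5 ug/ml poly(dI-dC); started with 200 nM TAMRA/BHQ-2 forked duplex and 2 mM ATP. Unwinding read as fluorescence (525/598 nm), two reads 2 h apart.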
APE1 inh = qHTS Assay for Inhibitors of the Human Apurinic/apyrimidinic Endonuclease 1 (APE1). recombinant APE1, TAMRA/BHQ-2 abasic DNA cleavage fluorescence. 350,000 tested, 0.35% active. AID 2517, 2012. Potency, µM (series often up to 65.8 µM), without a hit: top-dose activity change, negative = inhibition, actives largely listed as inhibitors. DNA repair nuclease/redox regulator APEX1 (Homo sapiens), P27695;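 further: plate controls were vehicle for no effect and reference inhibitor for full effect; nearly all actives have a fitted effect of over 55% in size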
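Quantitative HTS: incision of a TAMRA/BHQ-2 double-stranded substrate bearing a tetrahydrofuran abasic site by 0.75 nM APE1 raises fluorescence. Substrate 50 nM final, added after 15 min compound preincubation at room temperature; progress as third-minus-first kinetic read difference.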
FEN1 inhibitor = qHTS Assay for the Inhibitors of Human Flap endonuclease 1 (FEN1) | P39748 | Recombinant FEN1 flap cleavage, fluorescence, 15 min | Potency, µM (top dose mostly 114 µM), inactives show at the top dose activity change, negative = inhibition, hits mostly inhibitors | 390,000 tested, 0.35% active; further: nearly all actives have a fitted effect of over 65% in size
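Recombinant FEN1 (10 nM) was preincubated with pin-transferred compounds for 15 min at room temperature, then flap DNA substrate (50 nM final) was added. Plates were read at 0 and 15 min, and normalized concentration–response data were fitted to a four-parameter Hill equation.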
BLM helicase inh = qHTS Assay for Inhibitors of Bloom's syndrome helicase (BLM). recombinant BLM DNA unwinding, fluorescence dequenching. Potency, µM (titrated, usually from 56.1 µM), inactives show top-dose activity change, negative = inhibition, most hits filed as inhibitors. 350,000 tested, 0.2% active. RecQ-like DNA helicase BLM (Homo sapiens), P54132;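 further: plate controls were vehicle for no effect and no enzyme for full effect; nearly all actives have a fitted effect of over 35% in size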
WRN helicase inh = qHTS for Inhibitors of WRN Helicase; Bifunctional 3'-5' exonuclease/ATP-dependent helicase WRN (Homo sapiens), Q14191; WRN helicase unwinding, fluorescent forked duplex, kinetic; Potency, µM (series often up to 114 µM), without a hit: at the highest dose activity change, negative = inhibition, hits mostly inhibitors; 360,000 tested, 0.46% active; AID 651768, 2012; further: nearly all actives have a fitted effect of over 55% in size
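WRN at 20 nM final was preincubated with compound for 15 min at room temperature; reaction started with 100 nM forked duplex oligonucleotide carrying fluorophore and quencher plus 2 mM ATP (final). Unwinding followed kinetically by red fluorescence (ex 525/em 598 nm).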
RECQ1 inh conf = Confirmation qHTS Assay for Inhibitors of RecQ-Like Dna Helicase 1 (RECQ1); shares compounds with RECQ1 inh-1; RECQ1 helicase DNA unwinding, fluorescence; Potency, µM (top dose mostly 229 µM), without a hit: at the top dose activity change, negative = inhibition, most hits filed as inhibitors; 610 tested, 28% active; AID 2708, 2010; further: nearly all actives have a fitted effect of over 45% in size
ADP FP counter = Counterscreen for RECQ1 Inhibitors: ADP Fluorescence Polarization Displacement Assay | shares compounds with RECQ1 inh-1 | ADP fluorescence polarization displacement counterscreen | Potency, µM (series often up to 228 µM), for inactives: at the top dose activity change, negative = inhibition, actives largely listed as inhibitors | 530 tested, 27% active; further: nearly all actives have a fitted effect of over 45% in size
RECQ1 inh-2 = Confirmation qHTS Assay for Inhibitors of RecQ-Like Dna Helicase 1 (RECQ1) - Round 2 Cherry Picks; shares compounds with RECQ1 inh-1; recombinant RECQ1 DNA unwinding, red fluorescence; Potency, µM (highest dose often 119 µM), for the others: top-dose activity, negative = inhibition, usual class: inhibitors; 1,100 tested, 15% active; further: nearly all actives have a fitted effect of over 50% in size
The depositor's hits bear a star; i = inactive; ? = inconclusive; · = no result given; [ ] = dose if it differs, or a comment. The call rests on the fitted dose curve; in most records, active means well fitted curve in the direction sought with a large enough effect; inconclusive means small, poorly fitted or top-dose-only effect, or another doubt; inactive means no such curve, though single readings can be large; an effect the other way counts as inactive or inconclusive. Unless noted, on the % scale 0 is the no-effect control and ±100 the full control effect; potency means the concentration at half of the fitted maximal effect.

SMILES	RECQ1 inh-1	APE1 inh	FEN1 inhibitor	BLM helicase inh	WRN helicase inh	RECQ1 inh-2	others
COc1ccc(C(=O)/C=C2\Sc3ccccc3N2C)cc1	i	-4.2%	?	-2.6%	?	·
O=C(O)c1ccc(N2C(=O)/C(=C/c3ccc(-c4ccc([N+](=O)[O-])cc4)o3)C=C2c2ccccc2)cc1	17.8µM*	?	?	-20.0%	56.2µM*	·	RECQ1 inh conf=22.4µM*
COc1ccc(C(=O)NCc2ccc3c(c2)cc(C)n3C)cc1	?	?	-29.8%	-5.4%	-3.6%[57.1 µM]	-0.1%
CCN1CCN(C(c2ccc(F)cc2)c2c(O)cc(C)n(CCOC)c2=O)CC1 (centres undefined)	·	·	-5.3%	1.4%	·	·
CCc1ccc(S(=O)(=O)Nc2ccc3[nH]c(=O)sc3c2)cc1	·	·	13.7%	-0.6%	·	·
CC(C)(C)c1ccc(/C=N/N2C(=O)CSC2=S)cc1	·	-13.7%	9.9%	-2.5%	-1.0%	·
O=S(=O)(NC[C@@H]1CCC[C@H](CNS(=O)(=O)c2c(F)cccc2F)C1)c1ccc2c(c1)OCCO2	·	-6.3%	·	·	·	·
CC(N=Cc1cc([N+](=O)[O-])ccc1O)c1ccccc1 (centres undefined)	-1.1%	2.7%	-5.8%	1.0%	-12.4%	·
Cc1ccccc1CCNC(=O)c1ccc2c(c1)nc1n2CCCCC1	·	·	5.7%	0.1%	·	·
CC(/C=C1\SC(=S)N(NC(=O)c2ccncc2)C1=O)=C\c1ccccc1	-1.4%	-2.6%	-15.2%	-20.3%	?	·
Cc1c(C(=O)N2CCCCC2C)sc2ncnc(N3CCc4ccccc4C3)c12 (centres undefined)	-13.4%	2.7%	-7.2%	-12.9%	-5.9%	·
O=C(O)CC1(c2ccccc2)C(=O)c2ccccc2C1=O	-4.4%	-3.3%	-0.2%	2.6%	-2.6%	·
Cc1cc2cc(C(c3nnnn3Cc3ccco3)N3CCc4ccccc43)c(=O)[nH]c2cc1C (centres undefined)	?	?	-18.1%	-23.9%	-34.0%	-7.0%
COc1cccc(CN2CCN(C(=O)c3ccc(-c4ccccc4)cc3)CC2)c1	25.1µM*	13.3%	-5.7%	-1.7%	-10.6%	-26.9%
COC(=O)COc1ccc(C2Nc3c(Cl)ccc(C(=O)O)c3C3C=CCC32)cc1 (centres undefined)	28.2µM*	?	?	-6.4%	22.4µM*	?
CC(=O)c1cccc(NC(=O)c2cc(-c3ccc(Cl)s3)nc3ccccc23)c1	·	·	5.5%	-2.2%	·	·
O=C(c1cnc(N2CCCCC2)c2ccccc12)N1CCN(c2cccc(Cl)c2)CC1	·	·	-15.7%	-9.4%	·	·
CCS(=O)(=O)c1ccc(N=Nc2ccc(O)c3ncccc23)c(OC)c1	2.3%	8.6%	-18.8%	-4.7%	-7.4%	·
CCCN(CCC)S(=O)(=O)c1ccc(C(=O)Nc2ccc(OCC(=O)N3CCOCC3)cc2)cc1	-4.1%	-3.2%	-16.4%	-8.2%	-2.5%	·	RECQ1 inh conf=4.5%;ADP FP counter=-2.0%
CC(C)(C)n1ncc2c(=O)n(Cc3ccc(F)c(F)c3F)cnc21	·	4.4%	-0.5%	·	·	·
Cc1cccc(OC(=O)c2nc(SCc3ccccc3F)ncc2Cl)c1	·	·	7.8%	-2.8%	·	·
Cc1ccc2nc3sc(C(=O)Nc4ccc(F)cc4)cc3cc2c1	·	?	-13.2%	-10.4%	·	·
Cc1cc(C2C(=O)CC(=O)CC2c2ccccc2)on1 (centres undefined)	25.1µM*	-4.4%	5.4%	-14.4%	-1.1%	?
N#C/C=C(/N)c1ccc(Br)cc1	?	-5.0%	1.9%	-1.7%	-9.4%	6.6%
CCN1CCN(C(=O)c2sc3ncnc(N4CCc5ccccc5C4)c3c2C)CC1	28.2µM*	24.4%	-1.8%	-1.1%	2.3%	-14.2%
SMILES	RECQ1 inh-1	APE1 inh	FEN1 inhibitor	BLM helicase inh	WRN helicase inh	RECQ1 inh-2	others
COc1cc2ccccc2cc1C(=O)NC(=S)Nc1cccc(C(=O)O)c1	?	?	?	?	?	25.1µM*
O=c1[nH]c2cc3c(cc2cc1CN(Cc1cccs1)Cc1nnnn1Cc1ccco1)OCCO3	?	39.8µM*	-9.4%	-23.5%	?	-13.4%
Cc1cc(C(=O)CSc2nnc(-c3ccco3)o2)c(C)n1CC1COc2ccccc2O1 (centres undefined)	31.6µM*	?	12.8%	-9.0%	-2.3%	-10.1%
CCc1ccc2[nH]c(=O)c(CN(Cc3ccccc3)Cc3nnnn3Cc3ccco3)cc2c1	31.6µM*	?	-19.7%	-29.5%	-8.6%	-16.5%
Cc1ccc(-c2nn(-c3cccc(F)c3)cc2CN2CCN(c3ccccn3)CC2)o1	?	15.1%	?	-20.3%	-5.6%	?
COc1cccc(CNC(=O)CSc2ncc3c(n2)-c2cc(Cl)ccc2N(C)S3(=O)=O)c1	·	·	0.7%	-1.3%	·	·
N#CC1=C(SCC(=O)c2cc3ccccc3oc2=O)NC(=O)C(C#N)C12CCCC2 (centres undefined)	?	?	1.2%	-16.0%	-6.0%	-8.1%
CC1CC1C(=O)Nc1nc(-c2cccs2)c(-c2cccs2)s1 (centres undefined)	31.6µM*	-10.5%	-6.8%	?	-21.9%[57.1 µM]	?
Cc1ccc(C(=O)NCCc2ccc(Cl)cc2)cc1-n1c(C)nc2cccnc21	·	·	-5.3%	1.2%	·	·
CNC(=O)CSc1nc2nn(-c3ccccc3)c(=O)c-2c2n1CCCCC2	-15.0%	0.3%	4.6%	1.1%	-12.1%	·
CC(C)c1cc(C(=O)Nc2sc3c(c2C#N)CCC3)no1	i	-5.2%	1.4%	-4.3%	-9.8%	·
